This note sets out measurements from PubChem BioAssay AID652154 (Broad Institute, 2013).

Hit rate of the full screen: of about 360,000 compounds, about 4,200 (1.2%) were called active.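 Rule for the calls: active = mean replicate inhibition at least 60% with every replicate also reaching 60%; inconclusive = only one of the two criteria is met; inactive = mean below 60% and not all replicates reaching 60%.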 Only a selection was taken, and actives are over-represented in it overall.

One may read the inhibition as the change of the read-out against control, counted positive when it falls.

This assay can be described thus: inhibitors of PAX8-driven TPO luciferase reporter, primary screen, RMG-I cells, single concentration (AID 652154).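 Note: luciferase light reporting Pax8 driven TPO promoter activity; plate controls were median of neutral control wells for no effect and mitoxantrone controls for full effect.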 The note with it: SteadyGlo, 24 h, at 12.6 µM, active compounds read high.
Turning to `COc1ccc(NC(=O)N[C@H]2CC[C@H](CCn3cc(-c4ccccc4F)nn3)O[C@H]2CO)cc1`, the inhibition was -4.51% (inactive).

On to `C[C@H]1CCCCO[C@@H](CN(C)C(=O)NC2CCCCC2)[C@@H](C)CN([C@@H](C)CO)C(=O)c2cc(NS(=O)(=O)c3ccc(Cl)cc3)ccc2O1`, for which the inhibition is 32.2% (inactive).

In the case of `C[C@@H]1CN([C@H](C)CO)C(=O)Cc2cc(NC(=O)CCC(F)(F)F)ccc2O[C@@H]1CN(C)Cc1ccncc1`, the inhibition is -1.08% (inactive).

As for `COC(=O)[C@@]1(Cc2ccc(F)cc2)[C@H]2c3cc(C(=O)N4CCCC4)n(C[C@H](O)CO)c3C[C@H]2CN1C(=O)c1ccccc1`, the inhibition was 0.0525% (inactive).

As for `Cc1ccc(-c2ccc3c(c2)O[C@H](CN(C)C(=O)CC2CC2)[C@@H](C)CN([C@H](C)CO)S3(=O)=O)cc1`, the inhibition is 11.8% (inactive).

On to `C[C@@H]1CCCCO[C@H](CN(C)CC2CCCCC2)[C@H](C)CN([C@H](C)CO)C(=O)c2cc(NS(=O)(=O)c3ccc(F)cc3)ccc2O1`, for which the inhibition is 53.6% (inactive).

As to `C[C@@H]1CCCCO[C@H](CN(C)S(=O)(=O)c2ccc(Cl)cc2)[C@H](C)CN([C@@H](C)CO)C(=O)c2cc(NS(=O)(=O)c3cccs3)ccc2O1`, the inhibition is 35.2% (inactive).

Regarding `O=C(NC1=CC(=O)c2ccccc2C1=O)c1ccccc1`, the inhibition was 99.2% (active).

As for `COc1ccccc1NC(=O)N1[C@@H]2CNC[C@H]1C2c1ccc(-c2ccccc2C)cc1` (stereo partly drawn), the inhibition is -13.6% (inactive).

For `O=C(C[C@@H]1CC[C@@H]2[C@H](COC[C@H](O)CN2Cc2cccc(C(F)(F)F)c2)O1)NCc1ccc(F)cc1`, the inhibition is 19.6% (inactive).

Take `CN(O)C(=S)c1ccccc1`: the inhibition was 82% (active).

As for `O=C(Nc1ccccc1)N[C@@H]1CC[C@H](CCNS(=O)(=O)c2ccccc2F)O[C@@H]1CO`, the inhibition was -8.59% (inactive).

In the case of `CCC(=O)Nc1ccc2c(c1)OC[C@H](C)N(C(=O)Cc1cccnc1)C[C@@H](C)[C@@H](OC)CN(C)C2=O`, the inhibition is 19.9% (inactive).

Regarding `CN(C)CC#Cc1ccc([C@@H]2[C@H](CO)N3CCCCN(C(=O)Nc4ccc(F)cc4)C[C@@H]23)cc1`, the inhibition was 92.8% (active).

For `CC(=O)N1[C@H](CO)[C@H](c2ccc(-c3ccccc3)cc2)[C@H]1CNC(=O)C1CC1`, the inhibition was -4.5% (inactive).

`COc1ccccc1-c1ccc2c(c1)[C@H]1[C@H](CCN1S(=O)(=O)c1ccccc1)[C@@H](CO)N2`: the inhibition is 48.7% (inactive).

With `C[C@@H]1CCCCO[C@H](CN(C)C(=O)Nc2ccccc2)[C@H](C)CN([C@H](C)CO)C(=O)c2cc(NC(=O)Nc3ccccc3)ccc2O1`, the inhibition is 10.5% (inactive).

As to `CC(=O)Nc1ccc(C=CC(=O)c2ccc([N+](=O)[O-])cc2)cc1`, the inhibition was 15.2% (inactive).

Take `CC(C)(COC(=O)Nc1ccccc1)COC(=O)Nc1ccccc1`: the inhibition is -10.7% (inactive).

For the compound `COc1ccccc1S(=O)(=O)N[C@@H]1CC[C@H](CC(=O)N2CCOCC2)O[C@@H]1CO`, the inhibition was 3.09% (inactive).

Consider `O=c1cc(O)c(-c2cccc(C(F)(F)F)c2)c(Cl)[nH]1`, for which the inhibition is 4.02% (inactive).

Consider `C[C@H](CO)N1C[C@H](C)[C@H](CN(C)C(=O)CCC(F)(F)F)OCCCC[C@H](C)Oc2ccc(NS(C)(=O)=O)cc2C1=O`, for which the inhibition was -0.897% (inactive).

Take `C[C@@H]1CN([C@H](C)CO)C(=O)c2c(c3ccccc3n2C)-c2ccccc2CO[C@H]1CN(C)S(=O)(=O)c1ccccc1F`: the inhibition is 40.5% (inactive).

For the compound `C[C@H](CO)N1C[C@H](C)[C@H](CN(C)C)Oc2c(NS(=O)(=O)c3ccc(Cl)cc3)cccc2C1=O`, the inhibition was -6.01% (inactive).

For the compound `COc1cccc(-c2ccc3n(c2=O)C[C@H]2[C@H](CO)[C@@H](C(=O)N4CCCCC4)N(C)[C@@H]32)c1`, the inhibition was 10.3% (inactive).

With `COc1ccccc1NC(=O)N1CC(=O)N2[C@H](C1)[C@H](c1ccc(C#Cc3ccccc3)cc1)[C@@H]2CO`, the inhibition is 61.7% (active).

As for `C[C@@H]1CN([C@H](C)CO)S(=O)(=O)c2ccc(C#CCC3CCCC3)cc2O[C@H]1CN(C)C(=O)CC1CC1`, the inhibition is 23.3% (inactive).

Take `C[C@@H]1CN([C@H](C)CO)C(=O)c2cc(NS(=O)(=O)c3ccccc3)ccc2O[C@@H](C)CCCCO[C@H]1CN(C)S(=O)(=O)c1ccc(Cl)cc1`: the inhibition is 73.3% (active).

For the compound `COc1ccc(S(=O)(=O)N(C)C[C@H]2OCCCC[C@H](C)Oc3ccc(NS(=O)(=O)c4ccc(F)cc4)cc3C(=O)N([C@@H](C)CO)C[C@@H]2C)cc1`, the inhibition was 75.4% (active).

Turning to `C[C@@H]1CN([C@H](C)CO)C(=O)c2cc(NC(=O)Nc3ccccc3)ccc2O[C@@H](C)CCCCO[C@H]1CN(C)Cc1ccc(C(F)(F)F)cc1`, the inhibition is 77.3% (active).

In the case of `Cn1cnc(S(=O)(=O)N2C[C@@H](O)COC[C@@H]3O[C@H](CC(=O)NCc4ccc(F)cc4)CC[C@H]32)c1`, the inhibition was -3.38% (inactive).

For the compound `COc1cccc(-n2c(=S)[nH]c3c(oc4ccccc43)c2=O)c1`, the inhibition was 3.59% (inactive).

With `C/C=C/c1ccc([C@H]2[C@@H](CNC(=O)NC(C)C)N(C(=O)C3CCC3)[C@H]2CO)cc1`, the inhibition was 6.6% (inactive).

`Cc1cccc(NC(=O)CCN2CC(C)CC(C)C2)c1` (stereo not drawn): the inhibition is 2.21% (inactive).

With `CS/C(=C\C(=O)c1ccco1)Nc1ccccc1Cl`, the inhibition was 30.8% (inactive).

In the case of `Cc1onc(-c2ccccc2)c1C(=O)N=C(N)c1ccc(Cl)cc1`, the inhibition is 8.52% (inactive).

Regarding `COc1ccc(S(=O)(=O)Nc2ccc3c(c2)C(=O)N([C@@H](C)CO)C[C@H](C)[C@@H](CN(C)S(=O)(=O)c2ccc(F)cc2)OCCCC[C@H](C)O3)cc1`, the inhibition is 68.7% (active).

In the case of `COc1ccc(CN(C)C[C@@H]2OCCCC[C@H](C)Oc3ccc(NS(=O)(=O)c4ccc(F)cc4)cc3C(=O)N([C@H](C)CO)C[C@H]2C)cc1`, the inhibition is -1.69% (inactive).

`COc1ccccc1-n1cn[nH]c1=S`: the inhibition was 8.11% (inactive).

As for `Cc1ccc(C)c(S(=O)(=O)N2CCN(c3ncnc4sccc34)CC2)c1`, the inhibition was 73.6% (active).

In the case of `O=C(Nc1ccccc1F)N1CC(=O)N2[C@@H](CO)[C@H](c3ccc(C#CC4CCCC4)cc3)[C@@H]2C1`, the inhibition was 11.2% (inactive).

`C[C@@H]1CCCCO[C@@H](CN(C)C(=O)C2CCCCC2)[C@H](C)CN([C@H](C)CO)C(=O)c2cc(NC(=O)Cc3ccccc3)ccc2O1`: the inhibition is -7.3% (inactive).

Turning to `COc1cccc(-c2ccc([C@H]3[C@H]4CN(C(=O)NC(C)C)CC(=O)N4[C@H]3CO)cc2)c1`, the inhibition is -13.6% (inactive).

Take `C[C@@H]1CCCCO[C@@H](CN(C)S(C)(=O)=O)[C@H](C)CN([C@@H](C)CO)C(=O)c2cc(NS(=O)(=O)c3ccc(F)cc3)ccc2O1`: the inhibition is 6.52% (inactive).

For `CC(C)NC(=O)N1CCCCN2[C@@H](CO)[C@@H](c3ccc(C#Cc4ccccc4)cc3)[C@@H]2C1`, the inhibition is 1.5% (inactive).

Regarding `Cc1ccc(Oc2cc(NC(=O)CCCn3nc(C)c([N+](=O)[O-])c3C)cc([N+](=O)[O-])c2)cc1`, the inhibition was 84.6% (active).

For `CCNC(=O)C[C@H]1CC[C@@H]2[C@H](COC[C@H](O)CN2S(=O)(=O)c2ccc(Oc3ccccc3)cc2)O1`, the inhibition was -12.7% (inactive).

For `C[C@@H]1CCCCO[C@@H](CN(C)Cc2ccccc2)[C@H](C)CN([C@H](C)CO)C(=O)c2cc(NS(=O)(=O)c3cccs3)ccc2O1`, the inhibition is 6.46% (inactive).
